# Laboratory results as given in the antibiotic and cytotoxicity screens of Wong et al. (2023).
# Among all 39,000 compounds or so, about 3,300 (8.5%) were called active. Shown is part of a subset that was picked to be rich in actives.
# Tested on: HepG2
# Assay: cytotoxicity call (relative viability < 0.9)
# Settings: 10 µM
row,Compound,cytotoxicity call
1,COc1cccc(O)c1O,active
2,C[C@@H]1CN([C@H](C)CO)C(=O)c2cc(NC(=O)Nc3ccc(C(F)(F)F)cc3)ccc2O[C@@H](C)CCCCO[C@@H]1CN(C)Cc1ccc2c(c1)OCO2,active
3,O=C(C[C@@H]1CC[C@@H]2[C@H](COC[C@@H](O)CN2C(=O)c2cccnc2)O1)NCc1ccc(-c2ccccc2)cc1,inactive
4,COc1ccc(NC(=O)Nc2ccc3c(c2)CC(=O)N([C@H](C)CO)C[C@H](C)[C@@H](CN(C)Cc2ccc(Oc4ccccc4)cc2)O3)cc1,inactive
5,COc1ccc(NC(=O)Nc2ccc3c(c2)C(=O)N([C@@H](C)CO)C[C@H](C)[C@@H](CN(C)Cc2ccccc2)OCCCC[C@@H](C)O3)cc1,inactive
6,Cc1cccc(C(=O)NN)c1,inactive
7,Cc1noc(C)c1NC(=O)Nc1ccc2c(c1)C(=O)N([C@@H](C)CO)C[C@@H](C)[C@@H](CN(C)Cc1ccncc1)OCCCC[C@H](C)O2,inactive
8,C[C@@H]1CCCCO[C@H](CN(C)Cc2ccc(C(F)(F)F)cc2)[C@H](C)CN([C@@H](C)CO)C(=O)c2cc(NS(=O)(=O)c3ccccc3)ccc2O1,active
9,COc1cccc(S(=O)(=O)Nc2ccc3c(c2)[C@H]2C[C@H](CC(=O)N4CCCCC4)O[C@@H](CO)[C@H]2O3)c1,inactive
10,Cc1noc(C)c1S(=O)(=O)N(C)C[C@@H]1Oc2c(NS(=O)(=O)c3ccccc3)cccc2C(=O)N([C@H](C)CO)C[C@@H]1C,inactive
11,CCC=CCC1=C(C)CCC1=O,inactive
12,Cc1ccc2nc(-c3ccc(/N=C\c4ccc[nH]4)cc3)sc2c1,active
13,C[C@@H]1CCCCO[C@@H](CN(C)C(=O)Nc2ccc(F)cc2)[C@H](C)CN([C@H](C)CO)C(=O)c2cc(NC(=O)Cc3ccccc3)ccc2O1,inactive
14,COc1ccc(NC(=O)N(C)C[C@H]2OCCCC[C@@H](C)Oc3ccc(NC(=O)Nc4ccccc4)cc3C(=O)N([C@H](C)CO)C[C@@H]2C)cc1,active
15,NC1CCN(Cc2ccccc2)CC1,inactive
16,COCC(=O)Nc1ccc2c(c1)C(=O)N(C)C[C@H](OC)[C@@H](C)CN(C(=O)Cc1ccccn1)[C@@H](C)CO2,inactive
17,C[C@@H]1CN([C@H](C)CO)C(=O)c2cc(NC(=O)Cc3ccccc3)ccc2O[C@@H](C)CCCCO[C@@H]1CN(C)Cc1ccc(C(F)(F)F)cc1,inactive
18,C[C@@H]1CN([C@@H](C)CO)C(=O)c2cc(NC(=O)NC3CCCCC3)ccc2O[C@@H](C)CCCCO[C@@H]1CN(C)Cc1ccc(C(F)(F)F)cc1,inactive
19,C[C@@H]1CCCCO[C@@H](CN(C)CC2CCCCC2)[C@H](C)CN([C@@H](C)CO)C(=O)c2cc(NC(=O)Nc3ccc(F)cc3)ccc2O1,active
20,CNC[C@H]1OCCCC[C@H](C)Oc2ccc(NC(=O)c3ccncc3)cc2C(=O)N([C@@H](C)CO)C[C@@H]1C,inactive

row,Compound,cytotoxicity call
1,C[C@@H]1CN([C@@H](C)CO)C(=O)c2cccc(NC(=O)Nc3cccc4ccccc34)c2O[C@@H]1CN(C)S(=O)(=O)c1cccs1,inactive
2,C[C@@H]1CCCCO[C@@H](CN(C)C(=O)NC2CCCCC2)[C@H](C)CN([C@H](C)CO)C(=O)c2cc(NC(=O)Nc3cccc4ccccc34)ccc2O1,inactive
3,C[C@H]1CN([C@@H](C)CO)C(=O)CCCn2cc(nn2)CO[C@H]1CN(C)S(C)(=O)=O,inactive
4,CO[C@H]1O[C@H](CO)[C@@H](OC(=O)c2ccc(Br)cc2)[C@@H]2OC(=O)[C@@H](Cc3ccccc3)C/C=C/C[C@H](Cc3ccccc3)C(=O)O[C@@H]12,inactive
5,Cc1ccc(S(=O)(=O)Nc2ccc3c(c2)C(=O)N([C@H](C)CO)C[C@@H](C)[C@H](CN(C)C(=O)c2ccccc2)OCCCC[C@@H](C)O3)cc1,inactive
6,C[C@@H]1CN([C@H](C)CO)C(=O)c2cc(-c3ccc(F)cc3)cnc2O[C@@H]1CN(C)C(=O)Cc1ccccn1,inactive
7,C[C@@H]1CCCCO[C@@H](CN(C)S(=O)(=O)c2ccccc2)[C@@H](C)CN([C@H](C)CO)C(=O)c2cc(NC(=O)Nc3ccc(C(F)(F)F)cc3)ccc2O1,inactive
8,CCCC(C(=O)OCCN(CC)CC)(c1ccccc1)c1ccccc1.Cl,active
9,Cc1ccc(S(=O)(=O)Nc2cccc3c2O[C@@H](CN(C)C(=O)Nc2cccc4ccccc24)[C@@H](C)CN([C@H](C)CO)C3=O)cc1,inactive
10,C[C@@H]1CCCCO[C@H](CN(C)C(=O)c2ccccc2)[C@H](C)CN([C@@H](C)CO)C(=O)c2cc(NS(=O)(=O)c3ccc(F)cc3)ccc2O1,inactive
11,Nc1ccn([C@@H]2CS[C@H](CO)O2)c(=O)n1,inactive
12,C[C@H](CO)N1C[C@H](C)[C@H](CN(C)Cc2ccc(-c3ccccc3)cc2)Oc2c(NC(=O)c3ccc(-c4nccs4)cc3)cccc2C1=O,inactive
13,COc1ccc2c3c([nH]c2c1)[C@H](CO)N(C[C@]13CCN(CC1)Cc1ccccc1)C(=O)CN1CCOCC1,active
14,C[C@@H]1CCCCO[C@@H](CN(C)CC2CCCCC2)[C@H](C)CN([C@@H](C)CO)C(=O)c2cc(NC(=O)C3CCCCC3)ccc2O1,inactive
15,C[C@H](CO)N1C[C@H](C)[C@H](CN(C)Cc2ccc(C(F)(F)F)cc2)OCCCC[C@H](C)Oc2ccc(NC(=O)Cc3ccccc3)cc2C1=O,inactive
16,Cc1noc(C)c1S(=O)(=O)N(C)C[C@@H]1Oc2c(NS(=O)(=O)c3cn(C)cn3)cccc2C(=O)N([C@H](C)CO)C[C@@H]1C,inactive
17,C[C@@H]1CCCCO[C@@H](CN(C)C(=O)Nc2ccccc2)[C@H](C)CN([C@@H](C)CO)C(=O)c2cc(NS(=O)(=O)c3ccc(Cl)cc3)ccc2O1,inactive
18,C[C@@H]1CN([C@@H](C)CO)C(=O)c2cc(NC(=O)NC3CCCCC3)ccc2O[C@@H](C)CCCCO[C@@H]1CN(C)S(=O)(=O)c1cccs1,inactive
19,C[C@@H]1CN([C@@H](C)CO)C(=O)c2cc(C#Cc3ccc(F)cc3)cnc2O[C@@H]1CN(C)CC1CCOCC1,inactive
